# Screening data (PubChem BioAssay)
# FBW7 act: human FBW7 E3 ligase activation, primary screen | actives 0.13% (n = 650,000) | normalized activity (activation), % at 26.1 µM | AlphaScreen FBW7–phospho-cyclin E peptide binding, activator screen | Q969H0; in the data active = normalized activity above about 1.9%;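 note: purified mutant Fbw7 with reduced substrate affinity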
# TEAD-YAP inh: TEAD-YAP interaction inhibition | AID 1259422 | HEK-TIYL cells, TEAD-Gal4/YAP UAS-luciferase luminescence | inhibition, % at 9.12 µM | actives 1.4% (n = 640,000); in the data active = inhibition above about 32%
# GPR151 ag: activators of human GPR151. PathHunter beta-arrestin GPR151 cells, luminescence. AID 1508602. Q8TDV0. activation, % at 11.2 µM. actives 1% (n = 650,000); in the data active = activation above about 4.9%
# MITF inh: human MITF inhibition, primary screen. O75030. AlphaScreen MITF homodimerization, bead proximity signal. inhibition, % at 2.6 µM. actives 0.91% (n = 650,000); in the data active = inhibition above about 50%
# Target sequence (O75030 whole entry, looked up): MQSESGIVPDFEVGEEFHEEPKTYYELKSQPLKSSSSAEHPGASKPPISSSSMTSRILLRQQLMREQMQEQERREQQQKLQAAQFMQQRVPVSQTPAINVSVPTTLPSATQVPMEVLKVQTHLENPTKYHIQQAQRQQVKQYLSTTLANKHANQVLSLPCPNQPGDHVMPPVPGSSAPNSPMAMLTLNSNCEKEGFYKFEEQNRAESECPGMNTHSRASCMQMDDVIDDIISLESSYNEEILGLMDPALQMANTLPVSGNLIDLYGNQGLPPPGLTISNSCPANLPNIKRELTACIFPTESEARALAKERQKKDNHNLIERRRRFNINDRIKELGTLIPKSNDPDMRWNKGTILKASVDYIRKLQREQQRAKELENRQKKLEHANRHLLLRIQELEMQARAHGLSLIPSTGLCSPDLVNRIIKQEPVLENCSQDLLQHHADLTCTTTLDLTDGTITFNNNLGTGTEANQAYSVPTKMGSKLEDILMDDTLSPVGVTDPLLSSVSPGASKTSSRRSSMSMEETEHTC
# A number is an active result; 0 = inactive. In the library only some 3.5% were active in any assay of this set; here they are far more common.
SMILES,FBW7 act,TEAD-YAP inh,GPR151 ag,MITF inh
CC(=O)N1CCN(C(=O)C2CC(C(c3ccccc3)c3ccccc3)=NO2)CC1 (configuration not stated),0,0,0,0
c1cc(-c2ccc3cnc(Nc4ccc(-n5cnc(N6CCOCC6)n5)cc4)nc3c2)ccn1,0,0,0,0
COC(=O)c1cnc(Nc2ccc(OC)c(Cl)c2)c2ccccc12,2.4,0,0,0
O=C(O)c1cc(-c2ccc(/C=C3\Sc4ccccc4C3=O)o2)ccc1Cl,0,0,0,0
CN(CCO)c1cc(N2CCCCC2)c([N+](=O)[O-])cc1[N+](=O)[O-],0,0,0,0
Cn1nc(CC(=O)Nc2ccc3c(c2)OCCO3)c2ccccc2c1=O,0,50,0,0
COc1cccc(CN2CCN(Cc3nc4ccccc4nc3C)CC2CCO)c1 (configuration not stated),0,0,0,0
Cc1cc(NC(=O)CSc2nc3ccccc3c(=O)[nH]2)no1,0,54.8,0,0
COC(=O)c1ccccc1Sc1c(-c2ccccc2)nc2ncccn12,0,45.2,0,0
CC(C)(C)c1ccc(C(=O)Nc2cccc3c(=O)[nH][nH]c(=O)c23)cc1,0,75.6,0,0
CCOC(=O)c1ccccc1NC(=O)c1ccc2c(c1)S(=O)(=O)N=C1CCCCCN12,0,0,0,0
c1ccc(-c2cn3nc(-c4ccccc4)sc3n2)cc1,0,44.2,0,0
COc1ccc(CN2CCNC(=O)C2CC(=O)NC2(c3ccccc3)CC2)cc1OC (configuration not stated),0,0,0,0
CC(=O)c1ccc(C(=O)NCCOc2ccccc2)cc1,0,68,0,0
Cc1cc([N+](=O)[O-])ccc1-c1ccc(/C=C2/C(=O)NC(=O)N(Cc3ccco3)C2=O)o1,0,0,0,67.8
Cc1cnc(N2CCCC2CO)nc1NCc1ccccc1 (configuration not stated),0,50,0,0
COCc1cc(CN2CCCCC2)c(O)c2ncccc12,0,75.5,0,98.1
Cc1ccc(N=Cc2sc3ccccc3c2O)cc1C,0,74,0,0
Clc1ccc(OCc2nc3c4c5c(sc4ncn3n2)CCCCC5)cc1,0,0,0,0
CCOC(=O)c1nn(-c2ccc(C)cc2)c(=O)c2c(NC(=O)C(C)(C)C)scc12,0,0,0,0
COc1ccc(C(=O)N=c2nc3ccccn3s2)cc1,0,70,0,0
Nc1ccc2oc(-c3cc(I)ccc3Cl)nc2c1,0,34,0,0
CCN1CCc2c(sc(NC(=O)c3ccc(S(=O)(=O)N(CC)CC)cc3)c2-c2nc3ccccc3s2)C1,0,0,0,0
O=C(Nc1c2c(nn1-c1ccc(F)cc1)CS(=O)C2)C1(c2ccc(Cl)cc2)CCCC1 (configuration not stated),0,0,0,0
CC1=CC(C)(C)N=C(Nc2nc(C)c3cc(C)cc(C)c3n2)N1,0,59,0,0
SMILES,FBW7 act,TEAD-YAP inh,GPR151 ag,MITF inh
O=C(NC1CCCC1)c1ccc2nc(-c3ccccc3)c(-c3ccccc3)nc2c1,0,0,0,0
CCn1nnc(NC(=O)COc2ccc(OC)cc2)n1,0,0,0,0
OCCNc1nc(Nc2ccncn2)nc2c1ncn2-c1ccsc1,0,36,0,0
CCCOc1ccc(C2C3=C(CCCC3=O)Nc3ccc4ccccc4c32)cc1 (configuration not stated),0,0,0,0
Cn1c(-c2ccccc2)cn2cc(-c3ccccc3)nc12,0,100,0,0
Cc1nn(C)c(C)c1CN(C)S(=O)(=O)c1ccc2ccccc2c1,0,56.3,0,0
CC(C)[C@@H](CO)Nc1ccc2ncc(-c3cccc(/C=C/C(=O)O)c3)n2n1,0,0,0,0
CCc1cc(OCCN2CCNCC2)ccc1Cl,0,0,0,0
COc1ccccc1NC(=O)C1=C(C)NC2=C(C(=O)CCC2)C1c1cccs1 (configuration not stated),0,0,0,0
O=C(NCCCN1CCOCC1)C(Cc1ccccc1)NS(=O)(=O)c1ccc(Cl)cc1 (configuration not stated),2.4,0,0,0
O=C(Nc1c(C(=O)NCCc2ccccc2)cnn1-c1ccccc1)c1cccc(F)c1,0,0,0,0
O=C(c1cc(-c2ccncc2)nc2ccc(Cl)cc12)N1CCN(c2ccccn2)CC1,0,39.6,0,0
CC(C)OC(C(=O)c1ccccc1)c1ccccc1 (configuration not stated),0,0,0,0
COc1ccc(-c2nc(C(N)=O)c3[nH]c(=O)n(-c4cccc(C)c4)c3n2)cc1O,0,64,0,0
NC(=O)CCC(NC(N)=O)C(=O)O (configuration not stated),0,0,0,0
C=CCS(=O)(=O)N1CCC(CCCc2ccccc2)(C(=O)OCC)CC1,0,0,0,0
COc1cc(CNC(=O)c2c(C(F)(F)F)nc3c(OC)cccn23)cc(OC)c1OC,1.9,0,0,0
C(=N\Nc1nncc2ccccc12)/c1ccc2c(c1)OCCO2,0,97.6,0,0
CC(C)N1CCc2c(sc(NC(=O)C(C)(C)C)c2C(N)=O)C1,0,74,0,0
COc1ccccc1/C=C1\C(=O)ON=C1c1ccccc1,0,0,0,70.4
CN(C)c1cccc(Nc2nc(NCCN3CCOCC3)c3ncn(CCN4CCCC4=O)c3n2)c1,0,0,0,0
CC1=C(C(=O)Nc2ccc(Br)cn2)C(c2ccsc2)C2=C(CC(C)(C)CC2=O)N1 (configuration not stated),0,52.0,0,0
Cc1c(C(=O)OCC(=O)c2ccc(Cl)cc2)cccc1[N+](=O)[O-],0,0,0,0
COc1ccc(Nc2nc3nonc3nc2N/N=C(\C)c2nonc2C)cc1,0,52,0,0
CCOc1ccc(NCc2ccc(O)c3ncccc23)cc1,0,0,0,62
SMILES,FBW7 act,TEAD-YAP inh,GPR151 ag,MITF inh
CCOC(=O)c1ccc(NC(=O)c2ccc(Br)c(S(=O)(=O)N3CCCCC3)c2)cc1,0,49,0,0
N#Cc1cc(Oc2ccc(C(=O)c3ccccc3)cc2)nc2ccccc12,0,0,0,0
COCCCNC(=O)/C(C#N)=C/c1cn(Cc2ccccc2)c2ccccc12,0,44,0,0
CCOc1cc(-c2nnc(SCC(=O)NC(C)CC)nc2-c2ccc(OC)c(OCC)c2)ccc1OC (configuration not stated),0,0,0,0
CCCCOc1ccc(C(=O)NNC(=S)NC(C)=O)cc1,0,0,0,0
CCOc1ccc(C(c2nnnn2C2CCCC2)N2CCN(CC)CC2)cc1 (configuration not stated),0,0,0,0
O=C(Nc1cc2ccccc2oc1=O)c1ccc(Br)cc1,0,0,0,0
Cc1ccccc1NC(=O)CSc1nnc2n(N)cnn12,0,0,0,0
Cc1ccc(-c2nc(-c3ccccn3)no2)cc1[N+](=O)[O-],0,55,0,0
O=C(Nc1cccc(Cl)c1)N1CCC(CO)(Cc2ccccc2)CC1,0,0,0,0
O=C(NCC(c1ccccc1)c1ccccc1)c1cnccn1,0,0,0,0
Cc1ccc(/C=N/NC(=O)C2COc3ccccc3O2)c(O)c1 (configuration not stated),0,53.2,0,0
COCCn1c(C)cc(C(=O)CN2C(=O)NC(C)(c3ccc(C(C)(C)C)cc3)C2=O)c1C (configuration not stated),0,36,0,0
